The record followed here is PubChem BioAssay AID602282 (Johns Hopkins Ion Channel Center, 2012).

Screen size: about 1,100 compounds; about 1,000 (91%) were called active.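 Rule for the calls: active = inhibition above 3 SD of the buffer control wells (cut at about 41% in these data); inactive = the rest.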 So high a share suggests a set chosen from earlier hits. A selection follows.

A word on the inhibition: it is how much of the control response was suppressed.

This assay in a line: inhibition of M3R-evoked calcium signal on retest – cell-based, HEK293 M3R/RGS4 inducible, calcium flux, duplicate, RGS4 activator project, confirmation (AID 602282).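 Note: signal is the integrated peak-minus-minimum Fluo4 fluorescence over baseline ratio.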 The note with it: carbachol calcium flux Fluo4, at 10 µM, stronger effect = higher value. A general note: Calcium flux is commonly read through the fluorescence of an indicator in the cells.
On to `CN1CCN(C(=O)N2c3ccccc3CCc3ccccc32)CC1`, for which the inhibition is 90.5% (active). In the case of `CN(C)c1ccc(/C=C2\NC(=S)N(Cc3ccccc3)C2=O)cc1` it was 79.5% (active). In the case of `O=C(CN1CCCCCC1)Nc1ccc(S(=O)(=O)N2CCCCC2)cc1` it was 65% (active); in that of `O=C(c1cccs1)C1C(c2ccc(Br)cc2)NC(=S)NC1(O)C(F)(F)F` (stereo not given), 93.5% (active).

On to `Cc1cccc(-c2nc(Nc3ccc(O)cc3)c3ccccc3n2)c1`, for which the inhibition is 80% (active). The same measure for `O=C(Cn1c(N2CCN(C/C=C/c3ccccc3)CC2)nc2ccccc21)c1ccccc1`: 91.5% (active); for `Cc1ccc(OCCCCN2CCCCC2)c(Br)c1`: 0% [the number is a placeholder, only the call stands] (inactive).

On to `Cc1ccc(C)c(N2CCN(C(=O)CCCCCn3c(=S)[nH]c4ccc(N5CCOCC5)cc4c3=O)CC2)c1`, for which the inhibition is 92% (active).

On to `Cc1nc(N2CCN(c3ccccn3)CC2)c2c(C)c(C(=O)Nc3ccc(F)cc3)sc2n1`, for which the inhibition was 91% (active). The same measure for `S=c1[nH]nc(-c2ccc(Cl)cc2)n1CC1CCCO1` (stereo not given): 59% (active); for `OCCC1CN(Cc2ccc3nsnc3c2)CCN1C1CCCC1` (stereo not given): 82.5% (active); for `COc1cccc(/C=N/Nc2cc(C)nc(-c3ccccc3O)n2)c1O`: 93.5% (active). In the case of `COC(=O)c1ccc(CN2CCC(CO)(Cc3ccc(OC)cc3)CC2)cc1` it was 92% (active); in that of `Cc1ccc(C)c(N2CCN(C(=O)CCCn3c(=O)c4cccn4c4cccnc43)CC2)c1`, 85.5% (active). The same measure for `CCOc1ccc(C(CC(=O)O)NC(=O)COc2ccccc2)cc1` (stereo not given): 0% [the number is a placeholder, only the call stands] (inactive); for `Oc1ccccc1N1CCN(c2ncnc3sc(-c4ccccc4)cc23)CC1`: 87.5% (active); for `C#CC(CCN1CCCCC1)(OC)c1ccccc1` (stereo not given): 93% (active). For `CCOC(=O)C1=C(NC(=S)NC(=O)c2ccccc2)c2ccccc2CC1(C)C`, the inhibition was 92% (active). In the case of `N=c1c2c3c(sc2nc2n1CCCCC2)CCCC3` it was 87% (active).

With `Cc1ccnc(SCCn2c(N(C)Cc3ccccc3)nc3c2c(=O)n(C)c(=O)n3C)n1`, the inhibition was 62% (active). With `Cc1ccc(OS(=O)(=O)c2ccc(-c3csc(C)n3)s2)c(C)c1`, the inhibition was 82% (active). On to `Cc1oc2c(F)c(F)c(F)c(F)c2c1S(=O)(=O)Nc1cccc(C(F)(F)F)c1`, for which the inhibition is 92% (active). As to `COc1ccc(C(=O)Nc2nc(-c3ccc(S(=O)(=O)N4CCOCC4)cc3)cs2)cc1`, the inhibition is 85.5% (active).

Turning to `COc1ccccc1C(CNC(=O)c1cccc(NS(=O)(=O)c2ccc(Br)cc2)c1)N(C)C` (stereo not given), the inhibition is 85% (active).

For `COc1ccc(-c2cc(C(=O)N(C)Cc3ccccc3)c3ccccc3n2)cc1`, the inhibition is 88.5% (active). Turning to `COc1cccc(CNC(=O)CCC2CCCN(Cc3ccc(OC(F)F)cc3)C2)c1` (stereo not given), the inhibition is 74% (active). In the case of `CN(C)CCOc1ccc(Cl)cc1C(C)(C)C` it was 81.5% (active); in that of `CN(C)S(=O)(=O)N1CCC(Oc2cccc(C(=O)NCCCC3CCCC3)c2)CC1`, 78.5% (active); in that of `OC(CN=c1sc2ccccc2n1CC(O)COc1ccccc1)COc1ccccc1` (stereo not given), 91.5% (active). `CCCCCC(O)(CCN1CCCCC1)c1ccccc1` (stereo not given): the inhibition was 93% (active). Turning to `O=S(=O)(c1ccc(Br)cc1)n1ccc2ccccc21`, the inhibition is 80.5% (active). In the case of `CCC1C=C(c2ccccc2)C=CN=C1N(CC)CC` (stereo not given) it was 84% (active); in that of `CCc1ccccc1NC(=O)[C@@H]1CCC(=O)N1C1OC(=O)c2c1ccc(OC)c2OC` (stereo not given in full), 0% [the number is a placeholder, only the call stands] (inactive); in that of `COc1ccc(/C=C(\C#N)c2c[nH]c3ccccc23)cc1`, 85% (active).

For the compound `Cc1ccc(SCC(=O)c2cc(C)c(OC(=S)N(C)C)c(C)c2)cc1`, the inhibition was 88.5% (active). The same measure for `CCCN(CCc1ccccc1)C1CCc2c(O)cccc2C1` (stereo not given): 78% (active). As to `CCC1CCCCN1CCCNC(=O)c1cc2c(Cl)nc3ccccc3c2s1` (stereo not given), the inhibition is 93.5% (active). In the case of `COc1ccc(CN(C)C(=O)c2cc(-c3ccc(C)cc3C)nc3ccccc23)c(OC)c1OC` it was 90% (active); in that of `Cc1nn(C)cc1N1C(=O)c2cccc3c(N)ccc(c23)C1=O`, 97.5% (active); in that of `COc1cccc(-c2cc3nc4c(c(N5CCC6(CC5)OCCO6)n3n2)CCCC4)c1`, 56.5% (active).

Consider `CCc1c(C)sc(NC(=O)c2ccc(Br)o2)c1C(=O)OC`, for which the inhibition is 69.5% (active). For the compound `COc1cc(/C=C(\C#N)c2nc3ccccc3[nH]2)ccc1O`, the inhibition was 80.5% (active). The same measure for `Cc1ccccc1C(OCCN(C)C)C1CCCCC1` (stereo not given): 91% (active); for `COc1ccc(CN2CCCC(C(=O)c3ccc(Cl)cc3)C2)cc1Cn1cncn1` (stereo not given): 93% (active); for `CC(C)C(c1nnnn1CCc1ccccc1)N1CCN(C(=O)c2ccco2)CC1` (stereo not given): 87.5% (active).

For `Cc1cccc(-c2nc3ccc(C(=O)NCCN4CCN(C)CC4)cc3nc2-c2cccc(C)c2)c1`, the inhibition was 93.5% (active). As for `CCOC(=O)c1c(NC(=O)NC(C)(C)C)sc2c1CCN(C)C2`, the inhibition was 0% [the number is a placeholder, only the call stands] (inactive). In the case of `Cc1cc2oc3ccc(NCCC4CCCN4C)cc3c(=O)c2cc1C` (stereo not given) it was 91% (active); in that of `Cc1ccc(N2C(=O)CC(Nc3cccc4ccccc34)C2=O)cc1` (stereo not given), 0% [the number is a placeholder, only the call stands] (inactive); in that of `COc1ccc(C(=O)NC2CCCc3c2cnn3-c2cccc(C)c2C)c(OC)n1` (stereo not given), 91% (active).
